Screens: PubChem, National Center for Advancing Translational Sciences (NCATS)
SW480 rerep: induces DNA re-replication in SW480 colon adenocarcinoma cells; hit rate 1.8% among 340,000; Potency, µM (titrated, usually from 46.1 µM), without a hit: at the top dose re-replication activation, actives largely listed as activators; SW480 DNA re-replication, Hoechst DNA content imaging, 48 h; AID 624297; also: % of control where 0% means no effect; nearly all actives have a fitted effect of over 55% in size
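Per well, 250 cells were exposed to pinned compound for 48 hr. Nuclear DNA was visualised with Hoechst (40 min, 37 C) and total object intensity recorded by fluorescence scanning.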
TSG101-PTAP inh: blocks PTAP/TSG101 interaction to inhibit HIV-1 budding | Q99816 | Fluorescence polarization, FITC-PTAP peptide / Tsg101 binding | Potency, µM (highest dose often 115 µM), without a hit: at the top dose activity change, negative = inhibition, usual class: inhibitors | 340,000 tested, under 10 active | AID 493005; active = well fitted inhibition curve with a large enough effect in the main read-out, with a control signal flat, not every such curve was filed as active; inconclusive = small, poorly fitted or top-dose-only effect, or effect the other way, or a change in a side signal; inactive = no such curve, though single readings can be large or run the other way; also: % of control where 0% means no effect
Target sequence (Q99816 whole entry, looked up): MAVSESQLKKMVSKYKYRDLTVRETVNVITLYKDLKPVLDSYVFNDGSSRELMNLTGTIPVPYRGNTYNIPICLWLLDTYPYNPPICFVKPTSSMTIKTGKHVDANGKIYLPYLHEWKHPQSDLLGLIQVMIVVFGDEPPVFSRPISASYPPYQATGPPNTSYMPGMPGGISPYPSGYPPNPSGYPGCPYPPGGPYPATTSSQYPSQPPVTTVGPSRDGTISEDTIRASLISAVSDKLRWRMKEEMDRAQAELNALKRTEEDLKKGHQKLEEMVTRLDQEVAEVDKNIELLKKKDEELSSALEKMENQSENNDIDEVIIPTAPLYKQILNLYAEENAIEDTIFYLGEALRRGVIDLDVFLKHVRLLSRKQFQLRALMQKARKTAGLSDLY
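Compounds were pin-transferred onto Tsg101 binding domain (10 uM final) in HEPES pH 7.5 buffer, then FITC-PTAP peptide was added at 50 nM final. After 20 min at RT, polarization reported peptide displacement across a qHTS concentration series.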
KB-V1 MDR tox: KB-V1 MDR subline cytotoxicity; KB-V1 MDR cells viability, CellTiter-Glo, 72 h; Potency, µM (highest dose often 46.1 µM), actives largely listed as cytotoxic; hit rate 3.4% among 400,000; also: % is scaled to controls: 0 for no effect and ±100 for the full control effect; nearly all actives have a fitted effect of over 60% in size
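Cells of the MDR subline KB-V1 are plated, dosed with compound at multiple concentrations, and incubated 72 h at 37 degrees C; CellTiter-Glo is then added and luminescence read after 10 min.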
MCF10A rereplic: induces DNA re-replication in MCF 10a normal breast cells; Potency, µM (highest dose often 46.1 µM), without a hit: at the top dose activity, positive = re-replication, usual class: activators; MCF 10A DNA re-replication, Hoechst nuclear intensity, 48 h; hit rate 2.9% among 350,000; also: % of control where 0% means no effect; nearly all actives have a fitted effect of over 50% in size
PINK1 expr mod: modulators of PINK1 expression; hit rate 0.2% among 410,000; PINK1 immunofluorescence, high-content cytometry, 24 h; Potency, µM (titrated, usually from 76.6 µM), for inactives: top-dose activation (PINK1 increase), usual class: activators; active = well fitted activation curve with a large enough effect; inconclusive = small, poorly fitted or top-dose-only effect; cell line not stated here; also: % of control where 0% means no effect; nearly all actives have a fitted effect of over 65% in size
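Fluorescence from anti-PINK1 antibody, together with nuclear and cell stains, was scanned on a laser-scanning cytometer. Before staining, stable-line cells were incubated 24 hours with compounds at 5 concentrations; primary antibody 12 h at 10 degrees C.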
KB-3-1 tox: kills parental KB-3-1 adenocarcinoma cells; hit rate 1.4% among 400,000; Potency, µM (titrated, usually from 46.1 µM), most hits filed as cytotoxic; KB-3-1 viability, CellTiter-Glo ATP luminescence, 72 h; also: % is scaled to controls: 0 for no effect and ±100 for the full control effect; nearly all actives have a fitted effect of over 60% in size
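Cells are dispensed, compounds pinned in, plates held at 37 °C for 72 h, then CellTiter-Glo is added and luminescence read after 10 minutes. Cell line: parental KB-3-1 in phenol-red-free DMEM, 10% FBS.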
Starred values were filed as active, the others as inactive; i = inactive; ? = inconclusive; / = not tested or not shown; ! = not active in a repeat; [ ] = another dose, or the depositor's remark. Most compounds without a hit are left out; they make up all but 6.8% or so of the library. Unless noted, calls follow the shape of the dose curve; as a rule, active = well fitted curve in the direction sought with a large enough effect; inconclusive = small, poorly fitted or top-dose-only effect, or another doubt; inactive = no such curve, though single readings can be large; an effect the other way counts as inactive or inconclusive. Potency is read from the fitted curve at half-maximal effect.

SMILES	SW480 rerep	TSG101-PTAP inh	KB-V1 MDR tox	MCF10A rereplic	PINK1 expr mod	KB-3-1 tox
Cc1nc(-c2cccc(NC(=O)Cc3ccccc3)c2)cs1	-8%	-4%	16µM*	9%	-2%	i
Cc1ccc2c(c1)N(CC(=O)N1CCCc3ccccc31)C(=O)CO2	6%	-1%	12µM*	7%	0%	i
O=C(Nc1ccccc1N1CCCC1)c1ccc(Cl)c(S(=O)(=O)N2CCOCC2)c1	-1%	-5%	15µM*	?	1%	i
CC1(c2ccccc2)CC(C)(C)N2C(=O)/C(=C3\SC(=S)NC3=O)c3cccc1c32 (stereo not drawn)	-5%	-7%	?	3.3µM*	13%	i
O=C(Nc1cc(Cl)cc(Cl)c1)c1cc(S(=O)(=O)NC2CCCC2)ccc1F	/	/	?	/	7%	?
CCOC(=O)CSC1=C(C#N)C(c2ccc(C)s2)CC(=O)N1 (stereo not drawn)	5%	-13%	1.8µM*	?	17%[38.3 µM]	5.2µM*
CC(=NO)c1ccc2c(c1)Cc1cc([N+](=O)[O-])ccc1-2	2%	-2%	7.3µM*	9%	-5%	15µM*
COc1ccc(CNC(=O)CCC2N=C3c4ccccc4N=C(SCc4ccc(F)cc4)N3C2=O)cc1 (stereo not drawn)	/	/	i	/	0%	i
CC(=O)c1ccc(S(=O)(=O)N2CCN(CC(=O)Nc3ccccc3C(=O)NC3CC3)CC2)cc1	-18%	-5%	i	-5%	2%	?
Cc1ccnc(NC(=S)N2CCN(c3ccc(N)cc3)CC2)c1	/	/	i	/	/	i
COC(=O)/C=C/c1ccc2c(c1)S(=O)(=O)N(C1CCCC1)[C@H]2CC(=O)OC	/	/	?	/	/	i
CN(C)c1ccc(NC(=O)c2cn(-c3ccccc3)nc2-c2cccs2)cc1	0%	-6%	?	18%	3%	i
Cc1n[nH]c(=S)n1/N=C/c1ccc(OCc2ccc(Cl)cc2)cc1	-10%	-6%	?	12%	-1%	i
NC(=O)c1oc2ccccc2c1NC(=O)c1ccc(F)cc1	1%	-1%	i	-1%	5%	i
COc1ccc(NC(=O)CN2C(=O)NC3(CCCC3)C2=O)c(OC)c1	-1%	0%	i	0%	2%	i
COc1ccc(S(=O)(=O)Nc2ccccc2C)cc1	13µM*	-11%	?	21µM*	3%	?
COc1ccc(CNC(=O)C[C@H]2C(=O)N(Cc3ccc(OC)cc3)C[C@@H]2Cc2ccccc2)cc1	8%	-1%	13µM*!	-2%	-1%	i
CC1CN(C(=O)c2cc(S(=O)(=O)N3CCCCC3)ccc2Cl)CC(C)O1 (stereo not drawn)	1%	-3%	21µM*	2%	0%	i
Cc1c(Cl)cccc1NC(=O)c1oc2ccc(S(=O)(=O)N3CCC4(CC3)OCCO4)cc2c1C	/	/	/	/	6%	/
O=C(NCc1ccccc1)C1=C[C@@H](c2csc3ccccc23)C[C@@H](OCc2ccc(CO)cc2)O1	?	1%	21µM*	60%	0%	21µM*
Cc1nnc(N2CCN(C(=O)Nc3cc(F)ccc3F)CC2)c2nn(-c3ccc(Cl)cc3)c(C)c12	/	/	?	/	0%	i
COCCCn1c(=N)c(C(N)=S)cc2c(=O)n3cccc(C)c3nc21	16µM*	-4%	i	?	-1%	i
CCCC[C@@H]1CNCCN1CCc1cc(C(F)(F)F)cc(C(F)(F)F)c1	-1%	0%	?	-6%	-1%	?
O=C(Cc1ccccc1)N1CCCC(c2nc(-c3ccc(S(=O)(=O)N4CCCC4)cc3)no2)C1 (stereo not drawn)	-3%	-9%	9.2µM*	-6%	/	i
Cc1cc(-n2c(C)nc3ccccc3c2=O)ccc1NC(=O)c1cccc([N+](=O)[O-])c1	/	/	i	/	0%	i
Cn1nc(C(=O)NCCc2ccc(Cl)cc2)c2c1-c1ccccc1SC2	/	/	/	/	4%	/
